# The supplement of paper PMC4466140
# Columns and labels:
# Assay in all cases: SPOT peptide array binding signal intensity (averaged, normalized) (arbitrary units (background-subtracted, floor 0; scale differs between SH3 domains)); higher = stronger binding of the SH3 domain to the peptide
# [1] = biological target: AgAbp1
# Procedure, shortened: (§1)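 Peptides were synthetic 15-mers on cellulose membranes, with every cysteine replaced by serine. They were incubated overnight at 4°C with GST-SH3 domains from four yeast species at 10 μg/ml in TBS-based blocking buffer. Binding signal, the replicate-averaged normalized and background-subtracted spot intensity, is in arbitrary units that differ between domains.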
# [2] = biological target: AgBbc1
# Procedure, shortened: as §1
# [3] = biological target: AgBem1-D1
# Procedure, shortened: as §1
# [4] = biological target: AgBzz1-D1
# Procedure, shortened: as §1
# [5] = biological target: AgBzz1-D2
# Procedure, shortened: as §1
# [6] = biological target: AgCyk3
# Procedure, shortened: as §1
# [7] = biological target: AgFus1
# Procedure, shortened: as §1
# [8] = biological target: AgHof1
# Procedure, shortened: as §1
# [9] = biological target: AgHse1
# Procedure, shortened: as §1
# [10] = biological target: AgLsb1
# Procedure, shortened: as §1
# [11] = biological target: AgLsb4
# Procedure, shortened: as §1
# [12] = biological target: AgMyo5
# Procedure, shortened: as §1
# [13] = biological target: AgNbp2
# Procedure, shortened: as §1
# [14] = biological target: AgRvs167
# Procedure, shortened: as §1
# [15] = biological target: AgSho1
# Procedure, shortened: as §1
# [16] = biological target: AgSla1-D1-D2
# Procedure, shortened: as §1
# [17] = biological target: AgSla1-D3
# Procedure, shortened: as §1
# [18] = biological target: CaAbp1-D1
# Procedure, shortened: as §1
# [19] = biological target: CaAbp1-D2
# Procedure, shortened: as §1
# [20] = biological target: CaBbc1
# Procedure, shortened: as §1
# [21] = biological target: CaBem1-D1
# Procedure, shortened: as §1
# [22] = biological target: CaBzz1-D1
# Procedure, shortened: as §1
# [23] = biological target: CaBzz1-D2
# Procedure, shortened: as §1
# [24] = biological target: CaCyk3
# Procedure, shortened: as §1
# [25] = biological target: CaFus1
# Procedure, shortened: as §1
# [26] = biological target: CaHof1
# Procedure, shortened: as §1
# [27] = biological target: CaHse1
# Procedure, shortened: as §1
# [28] = biological target: CaLsb1
# Procedure, shortened: as §1
# [29] = biological target: CaLsb4
# Procedure, shortened: as §1
# [30] = biological target: CaMyo5
# Procedure, shortened: as §1
# [31] = biological target: CaNbp2
# Procedure, shortened: as §1
# [32] = biological target: CaRvs167
# Procedure, shortened: as §1
# [33] = biological target: CaRvs167-3
# Procedure, shortened: as §1
# [34] = biological target: CaSho1
# Procedure, shortened: as §1
# [35] = biological target: CaSla1-D1-D2
# Procedure, shortened: as §1
# [36] = biological target: CaSla1-D3
# Procedure, shortened: as §1
# [37] = biological target: ScAbp1
# Procedure, shortened: as §1
# [38] = biological target: ScBbc1
# Procedure, shortened: as §1
# [39] = biological target: ScBem1-D1
# Procedure, shortened: as §1
# [40] = biological target: ScBzz1-D1
# Procedure, shortened: as §1
# [41] = biological target: ScBzz1-D2
# Procedure, shortened: as §1
# [42] = biological target: ScCyk3
# Procedure, shortened: as §1
# [43] = biological target: ScFus1
# Procedure, shortened: as §1
# [44] = biological target: ScHof1
# Procedure, shortened: as §1
# [45] = biological target: ScHse1
# Procedure, shortened: as §1
# [46] = biological target: ScLsb1
# Procedure, shortened: as §1
# [47] = biological target: ScLsb2
# Procedure, shortened: as §1
# [48] = biological target: ScLsb3
# Procedure, shortened: as §1
# [49] = biological target: ScLsb4
# Procedure, shortened: as §1
# [50] = biological target: ScMyo3
# Procedure, shortened: as §1
# [51] = biological target: ScMyo5
# Procedure, shortened: as §1
# [52] = biological target: ScNbp2
# Procedure, shortened: as §1
# [53] = biological target: ScPex13
# Procedure, shortened: as §1
# [54] = biological target: ScRvs167
# Procedure, shortened: as §1
# [55] = biological target: ScSho1
# Procedure, shortened: as §1
# [56] = biological target: ScSla1-D1-D2
# Procedure, shortened: as §1
# [57] = biological target: ScSla1-D3
# Procedure, shortened: as §1
# [58] = biological target: SpAbp1-D1
# Procedure, shortened: as §1
# [59] = biological target: SpBbc1
# Procedure, shortened: as §1
# [60] = biological target: SpBzz1-D1
# Procedure, shortened: as §1
# [61] = biological target: SpBzz1-D2
# Procedure, shortened: as §1
# [62] = biological target: SpCyk3
# Procedure, shortened: as §1
# [63] = biological target: SpHof1
# Procedure, shortened: as §1
# [64] = biological target: SpHof1-2
# Procedure, shortened: as §1
# [65] = biological target: SpHof1-3
# Procedure, shortened: as §1
# [66] = biological target: SpHse1
# Procedure, shortened: as §1
# [67] = biological target: SpLsb1
# Procedure, shortened: as §1
# [68] = biological target: SpLsb4
# Procedure, shortened: as §1
# [69] = biological target: SpMyo1
# Procedure, shortened: as §1
# [70] = biological target: SpNbp2
# Procedure, shortened: as §1
# [71] = biological target: SpPex13
# Procedure, shortened: as §1
# [72] = biological target: SpRvs167
# Procedure, shortened: as §1
# [73] = biological target: SpSla1-D1-D2
# Procedure, shortened: as §1
# [74] = biological target: SpSla1-D3
# Procedure, shortened: as §1
binder,measurement,setting,value
LLRRTIPKRPFYHVL,SPOT peptide array binding signal intensity,[1],66.5
same,SPOT peptide array binding signal intensity,[2],73.8
same,SPOT peptide array binding signal intensity,[3],44.5
same,SPOT peptide array binding signal intensity,[4],13
same,SPOT peptide array binding signal intensity,[5],200
same,SPOT peptide array binding signal intensity,[6],≤ 0
same,SPOT peptide array binding signal intensity,[7],295
same,SPOT peptide array binding signal intensity,[8],11.5
same,SPOT peptide array binding signal intensity,[9],828
same,SPOT peptide array binding signal intensity,[10],1
same,SPOT peptide array binding signal intensity,[11],79
same,SPOT peptide array binding signal intensity,[12],≤ 0
same,SPOT peptide array binding signal intensity,[13],121
same,SPOT peptide array binding signal intensity,[14],4.5
same,SPOT peptide array binding signal intensity,[15],59
same,SPOT peptide array binding signal intensity,[16],108
same,SPOT peptide array binding signal intensity,[17],0.5
same,SPOT peptide array binding signal intensity,[18],604
same,SPOT peptide array binding signal intensity,[19],775
same,SPOT peptide array binding signal intensity,[20],427
same,SPOT peptide array binding signal intensity,[21],8.5
same,SPOT peptide array binding signal intensity,[22],71.5
same,SPOT peptide array binding signal intensity,[23],39.5
same,SPOT peptide array binding signal intensity,[24],156
same,SPOT peptide array binding signal intensity,[25],314
same,SPOT peptide array binding signal intensity,[26],0.5
same,SPOT peptide array binding signal intensity,[27],22
same,SPOT peptide array binding signal intensity,[28],0.5
same,SPOT peptide array binding signal intensity,[29],94.5
same,SPOT peptide array binding signal intensity,[30],0.5
YSRKKLPVVLSKMTL,SPOT peptide array binding signal intensity,[1],68
same,SPOT peptide array binding signal intensity,[2],21.5
same,SPOT peptide array binding signal intensity,[3],45.5
same,SPOT peptide array binding signal intensity,[4],82.5
same,SPOT peptide array binding signal intensity,[5],43.5
same,SPOT peptide array binding signal intensity,[6],3
same,SPOT peptide array binding signal intensity,[7],109
same,SPOT peptide array binding signal intensity,[8],28.8
same,SPOT peptide array binding signal intensity,[9],126
same,SPOT peptide array binding signal intensity,[10],223
same,SPOT peptide array binding signal intensity,[11],12
same,SPOT peptide array binding signal intensity,[12],3.25
same,SPOT peptide array binding signal intensity,[13],48.5
same,SPOT peptide array binding signal intensity,[14],3.5
same,SPOT peptide array binding signal intensity,[15],190
same,SPOT peptide array binding signal intensity,[16],57
same,SPOT peptide array binding signal intensity,[17],14.5
same,SPOT peptide array binding signal intensity,[18],444
same,SPOT peptide array binding signal intensity,[19],126
same,SPOT peptide array binding signal intensity,[20],15.8
same,SPOT peptide array binding signal intensity,[21],35.5
same,SPOT peptide array binding signal intensity,[22],197
same,SPOT peptide array binding signal intensity,[23],92.2
same,SPOT peptide array binding signal intensity,[24],8
same,SPOT peptide array binding signal intensity,[25],166
same,SPOT peptide array binding signal intensity,[26],2
same,SPOT peptide array binding signal intensity,[27],17.2
same,SPOT peptide array binding signal intensity,[28],16
same,SPOT peptide array binding signal intensity,[29],25.5
same,SPOT peptide array binding signal intensity,[30],4.75
same,SPOT peptide array binding signal intensity,[31],143
same,SPOT peptide array binding signal intensity,[32],16.7
same,SPOT peptide array binding signal intensity,[33],11.5
same,SPOT peptide array binding signal intensity,[34],131
same,SPOT peptide array binding signal intensity,[35],264
same,SPOT peptide array binding signal intensity,[36],131
same,SPOT peptide array binding signal intensity,[37],108
same,SPOT peptide array binding signal intensity,[38],11
same,SPOT peptide array binding signal intensity,[39],31
same,SPOT peptide array binding signal intensity,[40],67.5
same,SPOT peptide array binding signal intensity,[41],75
same,SPOT peptide array binding signal intensity,[42],9
same,SPOT peptide array binding signal intensity,[43],108
same,SPOT peptide array binding signal intensity,[44],4.5
same,SPOT peptide array binding signal intensity,[45],370
same,SPOT peptide array binding signal intensity,[46],191
same,SPOT peptide array binding signal intensity,[47],1100
same,SPOT peptide array binding signal intensity,[48],24.5
same,SPOT peptide array binding signal intensity,[49],12.5
same,SPOT peptide array binding signal intensity,[50],6
same,SPOT peptide array binding signal intensity,[51],6
same,SPOT peptide array binding signal intensity,[52],95
same,SPOT peptide array binding signal intensity,[53],150
same,SPOT peptide array binding signal intensity,[54],8.33
same,SPOT peptide array binding signal intensity,[55],2450
same,SPOT peptide array binding signal intensity,[56],300
same,SPOT peptide array binding signal intensity,[57],53.2
same,SPOT peptide array binding signal intensity,[58],243
same,SPOT peptide array binding signal intensity,[59],3
same,SPOT peptide array binding signal intensity,[60],137
same,SPOT peptide array binding signal intensity,[61],1.5
same,SPOT peptide array binding signal intensity,[62],4
same,SPOT peptide array binding signal intensity,[63],76.8
same,SPOT peptide array binding signal intensity,[64],27.2
same,SPOT peptide array binding signal intensity,[65],295
same,SPOT peptide array binding signal intensity,[66],77.8
same,SPOT peptide array binding signal intensity,[67],48
same,SPOT peptide array binding signal intensity,[68],40.5
same,SPOT peptide array binding signal intensity,[69],6
same,SPOT peptide array binding signal intensity,[70],49.5
same,SPOT peptide array binding signal intensity,[71],53
same,SPOT peptide array binding signal intensity,[72],8.67
same,SPOT peptide array binding signal intensity,[73],11.5
same,SPOT peptide array binding signal intensity,[74],41.5
